In PubChem BioAssay:
This is one part of the list. Unmarked numbers belong to inactive results. Calls of active or inactive are those of the source.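 Rule for the calls, unless noted: active = membrane potential signal drops by more than 5 SD from the mean control signal, in both duplicate plates; inactive = the rest.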

Columns and labels:
[1] = parental HEK293 membrane potential modulation, confirmation, counter-screen for TRPC6 modulator project, cell-based (AID 488924;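 active = membrane potential signal moves up or down beyond 5 SD from buffer-only wells, on both duplicate plates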); conditions: parental HEK293, membrane potential dye fluorescence; at 10 µM
[2] = modulation of acetylcholine-evoked membrane potential, parental HEK293, confirmation, counter-screen for TRPC6 modulator project, cell-based, second counter-screen, membrane potential dye (AID 488926); conditions: parental HEK293, membrane potential dye fluorescence, at 10 µM, after compound, maximal acetylcholine stimulation; hits give high values;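 for inhibition: plate controls were acetylcholine ECmax control wells for no effect and buffer only wells for full effect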
[3] = test system: Transient receptor potential cation channel subfamily C member 4 (mouse); assay: TRPC4 modulation by TRPC6 hit compounds, confirmation, selectivity assay for TRPC6 modulator project, cell-based, HEK293 TRPC4/mu-opioid, membrane potential dye, mouse (AID 488927;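 active = membrane potential signal moved up or down beyond 5 SD of buffer control wells, in both duplicate plates, actives on both sides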;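 for percent change from control (negative = decrease, positive = increase): plate controls were assay buffer wells for no effect and DAMGO maximal-effect wells for full effect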); conditions: membrane potential fluorescence, at 10 µM
[4] = test system: TRPC4 (transient receptor potential cation channel C4), mouse; assay: TRPC4 inhibition by TRPC6 hit compounds, confirmation, selectivity assay for TRPC6 modulator project, cell-based, second screen, HEK293 TRPC4/mu-opioid, membrane potential dye (AID 488928;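 active = drop in membrane potential signal beyond 5 SD of the control wells in both duplicate plates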;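 note: TRPC4 counter screen for TRPC6 hits run under conditions tuned for TRPC6 not TRPC4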); conditions: membrane potential dye fluorescence, at 10 µM, stimulated with maximal-effect DAMGO; hits give high values
[5] = target: Short transient receptor potential channel 6 (Mus musculus) (UniProt Q61143); assay: mouse TRPC6 channel inhibitors, confirmation, HEK293 cells, membrane potential dye, duplicate (AID 488960;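 active = fluorescence ratio falls more than 5 SD below the full-stimulation control mean, in both duplicate runs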;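 for inhibition: integrated fluorescence ratio of peak minus minimum over baseline after agonist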); conditions: ACh-evoked depolarization, at 10 µM; hits give high values
Sequence of Short transient receptor potential channel 6 (Mus musculus) (Q61143 whole entry, looked up): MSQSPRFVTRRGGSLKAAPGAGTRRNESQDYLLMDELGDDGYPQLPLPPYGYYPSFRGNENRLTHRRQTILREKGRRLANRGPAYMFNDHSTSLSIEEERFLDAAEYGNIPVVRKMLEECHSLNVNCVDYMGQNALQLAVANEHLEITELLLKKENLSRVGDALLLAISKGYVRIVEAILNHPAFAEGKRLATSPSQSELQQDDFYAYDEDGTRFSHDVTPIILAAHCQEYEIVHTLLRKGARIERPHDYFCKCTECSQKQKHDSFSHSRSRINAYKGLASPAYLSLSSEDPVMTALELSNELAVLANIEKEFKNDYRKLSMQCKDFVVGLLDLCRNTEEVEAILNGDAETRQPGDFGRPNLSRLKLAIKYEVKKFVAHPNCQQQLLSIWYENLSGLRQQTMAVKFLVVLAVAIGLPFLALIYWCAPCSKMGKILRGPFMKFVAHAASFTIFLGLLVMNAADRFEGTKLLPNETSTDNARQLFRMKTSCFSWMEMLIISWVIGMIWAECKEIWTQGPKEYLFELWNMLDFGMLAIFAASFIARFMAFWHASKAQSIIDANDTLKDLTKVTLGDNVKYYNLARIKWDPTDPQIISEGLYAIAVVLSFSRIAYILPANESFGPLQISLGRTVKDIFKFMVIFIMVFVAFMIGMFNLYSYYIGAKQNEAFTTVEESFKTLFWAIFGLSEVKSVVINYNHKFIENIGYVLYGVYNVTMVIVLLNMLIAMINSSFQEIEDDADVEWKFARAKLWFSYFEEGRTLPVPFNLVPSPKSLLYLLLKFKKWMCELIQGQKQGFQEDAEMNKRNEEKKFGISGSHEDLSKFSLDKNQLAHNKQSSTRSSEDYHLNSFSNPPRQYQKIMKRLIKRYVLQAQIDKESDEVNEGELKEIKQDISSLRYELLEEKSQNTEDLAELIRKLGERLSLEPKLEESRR

[6] = target: Short transient receptor potential channel 6 (Mus musculus) (UniProt Q61143); assay: mouse TRPC6 channel activators, confirmation, HEK293 cells, membrane potential dye, duplicate (AID 488961;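 active = ratio signal rise beyond 5 SD above unstimulated control wells' mean, seen in both duplicate runs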;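 for activation: plate controls were buffer EC0 wells for no effect and acetylcholine ECmax response for full effect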); conditions: HEK293-TRPC6 membrane potential dye fluorescence, FDSS, at 10 µM; hits give high values

COC(=O)c1ccccc1NC(=O)C1CCN(S(=O)(=O)c2cc(OC)ccc2OC)CC1
outcome [1]: inactive | outcome [2]: inactive | percent change from control (negative = decrease, positive = increase) [3]: 13% (active) | outcome [4]: inactive | outcome [5]: inactive

O=C(C1CCN(S(=O)(=O)Cc2ccccc2)CC1)N1CCCc2ccccc21
membrane potential signal change [1]: 90% (active) | outcome [2]: inactive | percent change from control (negative = decrease, positive = increase) [3]: 8.5% (active) | outcome [4]: inactive | outcome [5]: inactive | outcome [6]: inactive

CCCCN(CCCC)CC(O)Cn1c2ccccc2c(=O)c2ccccc21 (configuration not stated)
outcome [1]: inactive | outcome [2]: inactive | outcome [3]: inactive | inhibition [4]: 85.5% (active) | inhibition [5]: 69% (active)

CC(=O)c1cc(NC(=O)c2ccccc2)c(=O)oc1/C=C/N(C)C
membrane potential signal change [1]: 868% (active) | inhibition [2]: 196% (active) | percent change from control (negative = decrease, positive = increase) [3]: 43% (active) | inhibition [4]: 35.5% (active) | outcome [5]: inactive | outcome [6]: inactive

CCCN(CCc1ccccc1)C1CCc2c(O)cccc2C1 (configuration not stated)
membrane potential signal change [1]: 202% (active) | outcome [2]: inactive | percent change from control (negative = decrease, positive = increase) [3]: 45.5% (active) | inhibition [4]: 68.5% (active) | outcome [5]: inactive | activation [6]: 88.5% (active)

COc1ccc(Cn2c(-c3ccc(Cl)cc3)c[n+]3ccccc23)cc1
membrane potential signal change [1]: -296% (active) | outcome [2]: inactive | percent change from control (negative = decrease, positive = increase) [3]: -51.5% (active) | inhibition [4]: 48% (active) | inhibition [5]: 50.5% (active) | outcome [6]: inactive

Cc1cccc(NC(=S)NCCN(C2CCCCC2)C2CCCC2)c1
membrane potential signal change [1]: 129% (active) | outcome [2]: inactive | percent change from control (negative = decrease, positive = increase) [3]: 24.5% (active) | inhibition [4]: 68.5% (active) | inhibition [5]: 44.5% (active)

COc1ccc(Br)cc1/C=N/n1c(C)nnc1C
outcome [1]: inactive | outcome [2]: inactive | percent change from control (negative = decrease, positive = increase) [3]: 10% (active) | outcome [4]: inactive | outcome [5]: inactive

Nc1ccc(C(=O)N2CCN(S(=O)(=O)c3ccc(Cl)cc3)CC2)cc1[N+](=O)[O-]
outcome [1]: inactive | outcome [2]: inactive | outcome [3]: inactive | outcome [4]: inactive | inhibition [5]: 72.5% (active)

CCc1ccc(-c2cc(C(=O)NN3CCN(C)CC3)c3ccccc3n2)cc1
outcome [1]: inactive | outcome [2]: inactive | outcome [3]: inactive | inhibition [4]: 41% (active) | outcome [5]: inactive | outcome [6]: inactive

N=c1n(CCc2ccccc2)c2ccccc2n1Cc1ccccc1F
membrane potential signal change [1]: 129% (active) | outcome [2]: inactive | percent change from control (negative = decrease, positive = increase) [3]: 20.5% (active) | inhibition [4]: 90.5% (active) | inhibition [5]: 66.5% (active)

Cc1cc(C)c2nc3nc(C)cc(C)c3c(N)c2c1
outcome [1]: inactive | inhibition [2]: 76.5% (active) | percent change from control (negative = decrease, positive = increase) [3]: -31% (active) | inhibition [4]: 48% (active) | outcome [5]: inactive | outcome [6]: inactive

N=c1c2c3c(sc2ncn1CCCN1CCOCC1)CCCCC3
outcome [1]: inactive | outcome [2]: inactive | outcome [3]: inactive | inhibition [4]: 52.5% (active) | outcome [5]: inactive | outcome [6]: inactive
